PGC1a acetyl inh: inhibitors of PGC1a acetylation signal, primary screen, cell-based, U2OS, AlphaScreen, inhibitor mode. AlphaScreen anti-acetyl-lysine; with virally co-expressed GCN5 acetyltransferase. inhibition, % at 15.6 µM. hit rate 0.17% among 350,000;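 active means every replicate shows inhibition of at least 40%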;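 further: 0% = neutral control wells and 100% = positive control wells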
HIV Env fusion: inhibitors of HIV-1 Env-driven cell-cell fusion, primary screen, HeLa-JRFL effector, CEM21 target cells, luciferase | inhibition, % at 12.3 µM | hit rate 1.1% among 360,000 | AID 651610, 2012;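 active means mean replicate inhibition score of at least 50 and every replicate individually at or above 50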;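 further: 0% = plate neutral controls and 100% = maraviroc near 300 nM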
INS-1E GSIS act: GLuc luminescence reporter in INS-1E cells, primary screen for activators of glucose-dependent secretion of insulin. hit rate 0.61% among 370,000. INS-1E GLuc reporter insulin secretion, 2-3 h. activation, % at 16.6 µM. AID 743287, 2014;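 active means lowest replicate activation of at least 40%, so every replicate reaches that level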;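 further: 0% = median of neutral control wells and 100% = median of IBMX positive control wells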
NSD2 HMT inh: NSD2 histone methyltransferase inhibitors, primary screen, biochemical, AlphaScreen, single concentration, set 2; inhibition, % at 12.5 µM; NSD2 peptide methylation, 120 min; hit rate 0.54% among 310,000; Histone-lysine N-methyltransferase NSD2 (Homo sapiens), O96028; AID 743445, 2014; in the data active means inhibition above about 50%
MLL AF4-AF9 inh: inhibitors of AF4 peptide binding to AF9, primary screen, biochemical, AlphaScreen, biotin-AF4 peptide, FLAG-AF9, single point. Protein AF-9 (Homo sapiens), P42568. inhibition, % at 10 µM. hit rate 0.47% among 350,000. AID 651704, 2012;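 active means every replicate reaching a set inhibition limit, whatever the replicate mean, cut at about 25% in these data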;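 further: 0% = plate neutral control median and 100% = total signal loss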
Target sequence (P42568 whole entry, looked up): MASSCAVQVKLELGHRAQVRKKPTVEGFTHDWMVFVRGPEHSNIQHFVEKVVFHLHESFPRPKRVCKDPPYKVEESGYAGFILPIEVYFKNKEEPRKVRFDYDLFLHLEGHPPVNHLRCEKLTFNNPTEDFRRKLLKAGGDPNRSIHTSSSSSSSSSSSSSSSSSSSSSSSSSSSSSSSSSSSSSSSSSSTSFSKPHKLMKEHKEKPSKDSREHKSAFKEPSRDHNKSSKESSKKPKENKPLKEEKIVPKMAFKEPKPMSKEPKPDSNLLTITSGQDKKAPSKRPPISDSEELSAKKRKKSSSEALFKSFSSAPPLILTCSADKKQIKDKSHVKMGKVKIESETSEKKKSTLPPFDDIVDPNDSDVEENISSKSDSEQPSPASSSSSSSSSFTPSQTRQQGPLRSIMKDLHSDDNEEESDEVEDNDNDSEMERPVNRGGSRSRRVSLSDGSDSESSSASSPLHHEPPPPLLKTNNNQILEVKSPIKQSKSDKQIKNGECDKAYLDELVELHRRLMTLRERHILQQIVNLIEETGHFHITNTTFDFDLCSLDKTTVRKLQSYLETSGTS
Starred values were filed as active, the others as inactive; ? = inconclusive; · = no result shown; + = active, no number; [ ] = remark or other dose. In the library only some 2.1% were active in any assay of this set; here they are far more common.

SMILES | PGC1a acetyl inh | HIV Env fusion | INS-1E GSIS act | NSD2 HMT inh | MLL AF4-AF9 inh
CCCn1c(CN2CCN(C(=O)OCC)CC2)nc2cc([N+](=O)[O-])ccc21 | -18.1 | 32.8 | -5.3 | 2.4 | -0.5
C[C@H]1CCCCO[C@@H](CN(C)C(=O)c2ccccc2)[C@@H](C)CN([C@@H](C)CO)C(=O)c2cc(NC(=O)Nc3ccc(C(F)(F)F)cc3)ccc2O1 | -1.6 | 67.8*[16.7 µM] | -3.6 | · | -0.7
COc1cc(NC(=O)c2cccc(C)c2)ccc1NC(=O)c1cc2ccccc2o1 | · | -23.9 | 82.7* | 1.7 | -1.6
C[C@@H]1CCCCO[C@@H](CN(C)C(=O)c2ccncc2)[C@@H](C)CN([C@H](C)CO)C(=O)c2cc(NC(=O)CCCCCC(=O)Nc3ccccc3N)ccc2O1 | 99.2* | -1.4[16.7 µM] | -3.1 | · | 10.3
CCOC(=O)c1c2n(c3ccc(OC(C)=O)cc13)CCC2 | -1.6 | -28.1 | 47.6* | · | -3.8
O=Cc1cccc(OC(=O)/C=C/c2ccco2)c1 | · | -27.7 | -23.1 | 2.4 | -1.7
CCCNC(=O)C[C@H]1C[C@H]2c3cc(NC(=O)Cc4ccncc4)ccc3O[C@H]2[C@H](CO)O1 | -2.5 | 88.1*[16.7 µM] | -4.0 | · | ·
COc1cc2c(cc1NC(=O)Nc1ccccc1)oc1ccccc12 | -12.7 | · | · | -0.1 | ·
O=C(NC1CC1)c1ccc2c(c1)N(Cc1ccc(Cl)cc1)CCS2 | -5.2 | 11.7 | 13.4 | -6.1 | -1.5
CC(C(=O)N1CCC(C(N)=O)CC1)N(c1ccc(Oc2ccccc2)cc1)S(C)(=O)=O (centres undefined) | -56.6 | -18.8 | 50.3* | -1.2 | ·
NC(=O)c1sc2nccc(Nc3ccccc3)c2c1N | · | 93.2* | · | 42.6 | ·
C[C@@H]1CN([C@H](C)CO)C(=O)Cc2cc(NS(C)(=O)=O)ccc2O[C@H]1CN(C)Cc1ccc(Oc2ccccc2)cc1 | -8.8 | · | 7.9 | · | 4.6
CCOc1ncccc1C(=O)Nc1ccc(S(=O)(=O)NC2=NCCCCC2)cc1 | -0.9 | 0.0 | 32.9 | -2.2 | 0.0
COc1ccc2c3c(n(C)c2c1)[C@@H](CO)N(S(C)(=O)=O)CC31CCN(CC2CC2)CC1 | · | 3.0[16.7 µM] | 12.1 | · | -1.9
O=C(O)COc1ccc(/C=C2/SC(=S)N(Cc3ccccc3)C2=O)cc1 | 71.6* | 0.7 | -14.7 | 16.4 | 12.2
Cc1cccc(Nc2nc(N)c(C#N)c(CC#N)c2C#N)c1 | · | -51.9 | 84.0* | 0.6 | ·
Cc1nnc(Cl)c2nn(-c3ccccc3)c(C)c12 | · | · | 3.9 | -1.7 | 6.1
CCN(CC)S(=O)(=O)c1cccc(NC(=O)C(=O)c2c(-c3ccccc3)cc3ccccn23)c1 | · | -41.1 | · | 0.5 | ·
CCCCCCCCCCCCCCCC(O)C[N+](C)(C)CCO (centres undefined) | · | 16.3 | 363.2* | 17.7 | 3.3
Cc1cccc(NC(=O)c2ccc(Cl)c(S(=O)(=O)N3CCc4ccccc43)c2)n1 | -5.4 | 10.9 | 2.2 | -1.3 | 1.8
O=C(C[C@@H]1C[C@H]2c3cc(NC(=O)CC4CC4)ccc3O[C@H]2[C@@H](CO)O1)NCc1ccccn1 | 1.3 | -1.1[16.7 µM] | 20.3 | · | -4.7
CS(=O)(=O)Nc1ccc(C2=NN(C(=O)c3cccc(F)c3)C(c3cccs3)C2)cc1 (centres undefined) | -12.6 | -26.1 | -7.9 | -1.8 | -9.3
CC(=O)Nc1c(C(=O)C2CC2)oc2ccccc12 | 15.8 | · | 49.7* | -3.0 | 16.5
C=CC[n+]1c(-c2ccc(Cl)cc2Cl)csc1Nc1ccc(NC(C)=O)cc1 | -17.4 | 23.6 | 19.1 | · | 44.3*
C=CCN=C1NC(c2ccc(Cl)cc2)C(C(=O)OC)=C(C)N1Cc1cccc(C(F)(F)F)c1 (centres undefined) | · | 59.8* | -10.8 | · | ·
SMILES | PGC1a acetyl inh | HIV Env fusion | INS-1E GSIS act | NSD2 HMT inh | MLL AF4-AF9 inh
Cc1ccc(S(=O)(=O)/N=C2/NC(=O)/C(=C\c3ccco3)S2)cc1 | 4.7 | · | · | 16.7 | ·
CCOC(=O)c1ccc(NC(=O)c2c(NC(=O)CCC(=O)O)sc3c2CCCCC3)cc1 | -3.7 | 7.3 | -11.8 | 2.9 | -7.6
CCc1cc[n+](C2=C([O-])c3ccccc3C(=O)/C2=N\S(=O)(=O)c2cccs2)cc1 | · | ? | -12.4 | 82.5* | 2.1
COc1ccc(S(=O)(=O)N2CCCCCC2)cc1NC(=O)c1c2c(nc3ccccc13)CCN(Cc1ccccc1)C2 | -5.5 | 64.9* | -40.0 | -0.9 | ·
COc1ccc(C)cc1Nc1n[n+](-c2ccccc2)c(-c2c(OC)ccc3ccccc23)s1 | · | 45.8 | -45.4 | · | 40.4*
Cc1ccc(NC(=O)c2ccc(CN3CCc4ccccc4C3)cc2)cc1 | 16.6 | 93.4* | · | 2.7 | ·
C=CCc1ccccc1Oc1cc(OC)nc(N)n1 | · | -19.4 | 63.1* | 5.6 | 0.9
NC(=O)c1ccc(Nc2ccc([N+](=O)[O-])cc2[N+](=O)[O-])cc1 | 8.7 | -15.1 | 8.6 | -1.1 | 1.1
CCN(C1CCCCC1)S(=O)(=O)c1ccc(S(=O)(=O)NCc2ccncc2)cc1 | 13.3 | 80.7* | -24.0 | -2.2 | ·
Cc1ccc(S(=O)(=O)N2CCCCC2)cc1NC(=O)COC(=O)c1cc[n+]([O-])cc1 | · | -7.3 | 4.7 | 1.0 | -6.5
COC(=O)C1=C(C)N(Cc2cccc(C(F)(F)F)c2)C(=NCc2ccc(OC)cc2)NC1c1cccc(Cl)c1 (centres undefined) | · | 30.2 | + | 36.8 | 3.6
C=CCn1c(SCC(=O)N2CCN(C(=O)OCC)CC2)nc2c([nH]c3ccccc32)c1=O | · | 16.9 | 43.2* | 0.5 | -4.9
COCCn1c(SCC(=O)Nc2cc(C)on2)nc2c([nH]c3ccccc32)c1=O | -7.2 | 58.8* | 25.7 | -0.4 | -2.7
CCC/C=C/c1ccc(CN2C(C(C)C)C(=O)N(Cc3cn(CC4CCCCC4)nn3)CCS2(=O)=O)cc1 (centres undefined) | -10.5 | 68.2* | -9.6 | · | 0.6
Cn1ccc2c(N3c4ccccc4CCc4ccccc43)cc3c(c21)C1CCC3C1 (centres undefined) | -3.5 | 24.7 | -3.5 | · | 5.1
CSc1nc(-c2ccc(Cl)cc2)c(C#N)c(=O)[nH]1 | · | 59.3* | -0.2 | -0.4 | -3.7
COC(=O)c1sc2nc(C)nc(SCC(=O)N3CCC(C(=O)O)CC3)c2c1C | · | -8.2 | 24.6 | 1.4 | 1.5
C[C@@H]1CN([C@H](C)CO)C(=O)Cc2cc(N(C)C)ccc2O[C@@H]1CN(C)Cc1ccc(Oc2ccccc2)cc1 | -24.4 | 1.1[16.7 µM] | 23.6 | · | 51.2*
C[C@@H]1CN(c2ccc(N3CCNC[C@H]3C)cc2C#N)C[C@H](C)O1 | · | -6.6 | · | · | ·
COCCNc1nc(Oc2ccc(C(N)=O)cc2)c2sccc2n1 | · | 8.7 | 91.6* | 0.3 | -4.0
Cc1ccc(OCCn2c3ccccc3n3nc(C)c(=O)nc23)cc1 | · | -32.5 | 3.9 | 1.8 | ·
Cc1cccc(Nc2nc(-c3ccc(O)c(O)c3)cs2)n1 | · | -154.1 | 1.8 | 13.1 | 25.7*
Cc1ccc(Nc2nc(N)c([N+](=O)[O-])c(N3CCCC(C)C3)n2)cc1C (centres undefined) | · | · | 60.0* | 2.5 | ·
C[C@@H]1CN([C@@H](C)CO)C(=O)c2cccc(NC(=O)Nc3ccc(C(F)(F)F)cc3)c2O[C@@H]1CN(C)Cc1ccccc1 | 8.6 | 8.7[16.7 µM] | -14.4 | · | 6.2
C=CCN=C1NC(c2cccc(Cl)c2)C(C(=O)OC)=C(C)N1Cc1ccc(C(F)(F)F)cc1 (centres undefined) | · | 16.0 | · | · | -2.0
CCOCCCNc1nc2c(c(=O)n(C)c(=O)n2C)n1CCCc1ccccc1 | 40.3* | 24.6 | · | -4.7 | ·
